Assay outcomes deposited in PubChem by National Center for Advancing Translational Sciences (NCATS).
Only some compounds are listed: those with a hit (about 9% of all), similar ones and a draw of the others.
HTT cytoprotect = qHTS Multiplex Assay to Identify Dual Action Probes in a Cell Model of Huntington: Cytoprotection (ATP); PC12 HTT-Q103 induced, cytoprotection, ATP luminescence, 40 h; Potency, µM (highest dose often 56.4 µM), most hits filed as activators; 0.14% of 230,000 active; note: nearly all actives have a fitted effect of over 45% in size
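Compounds were screened for protection of PC12 cells against cell death after tebufenozide induction (100 nM final) of mutant Huntingtin exon 1 (Q103) fused to GFP.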
KinaseGlo FLuc = Counterscreen for Luciferase (Kinase-Glo TM) Inhibition | AID 1379, 2008 | Kinase-Glo luciferase, ATP luminescence, 8 min | 0.28% of 200,000 active | Potency, µM (series often up to 38.3 µM), actives largely listed as inhibitors; note: nearly all actives have a fitted effect of over 60% in size
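Compound is pinned into ATP-containing buffer (10 uM ATP, imidazole pH 7.2, 7 mM MgCl2). Kinase-Glo luciferase reagent is then added. Light output is recorded following an 8-min room-temperature incubation.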
HPGD inh = qHTS Assay for Inhibitors of HPGD (15-Hydroxyprostaglandin Dehydrogenase); purified HPGD, NADH fluorescence kinetic, PGE2 substrate; 15-hydroxyprostaglandin dehydrogenase [NAD(+)] (Homo sapiens), P15428; AID 894, 2007; 4.3% of 150,000 active; Potency, µM, actives largely listed as inhibitors; active = well fitted inhibition curve with a large enough effect, not every such curve was filed as active; inconclusive = small, poorly fitted or top-dose-only effect, or another doubt; inactive = no such curve, though single readings can be large or run the other way
Target sequence (P15428 whole entry, looked up): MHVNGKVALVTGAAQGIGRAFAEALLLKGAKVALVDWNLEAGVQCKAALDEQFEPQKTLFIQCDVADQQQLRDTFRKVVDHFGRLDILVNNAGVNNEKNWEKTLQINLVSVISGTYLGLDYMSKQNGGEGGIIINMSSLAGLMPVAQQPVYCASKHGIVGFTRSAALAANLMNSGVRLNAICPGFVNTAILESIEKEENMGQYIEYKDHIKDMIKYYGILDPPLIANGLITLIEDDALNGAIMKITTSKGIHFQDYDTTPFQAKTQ
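NADH formation kinetics: reaction with 30 uM PGE2 and 1 mM NAD+ (final), 20 nM enzyme, Tris-HCl pH 8 with Tween 20, after 15 min compound preincubation at room temperature. Fluorescence change, last versus first of five reads.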
HTT aggregate = qHTS Multiplex Assay to Identify Dual Action Probes in a Cell Model of Huntington: Aggregate Formation (GFP) | PC12 HttQ103-GFP aggregates, Acumen cytometry, 40 h | 1.1% of 220,000 active | Potency, µM (top dose mostly 46.1 µM), hits mostly inhibitors; note: nearly all actives have a fitted effect of over 60% in size
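Using laser scanning cytometry, GFP-positive aggregates were counted after lysis of PC12 cells induced with 100 nM tebufenozide to express HTT exon 1 Q103–GFP. Compounds were tested in titration.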
Lamin A splicing = qHTS Assay for Modulators of Lamin A Splicing; HeLa LMNA splicing GFP/RFP minigene ratio, 48 h; Potency, µM (titrated, usually from 46.1 µM), usual class: inhibitors; 0.01% of 200,000 active; active = well fitted inhibition curve with a large enough effect in the signal ratio, with a control signal flat, not every such curve was filed as active; inconclusive = small, poorly fitted or top-dose-only effect, or effect the other way, or a change in a side signal; the % refers to the signal ratio
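S3 HeLa cells stably expressing lamin A-EGFP splicing minigene plus DsRed2, 600 cells/well, 48 h compound exposure at 37C. Laser-scanning cytometry; analysed as GFP (500-530 nm)/RFP (575-640 nm) total intensity ratio; 0.5% DMSO vehicle.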
ALDH1A1 block = qHTS Assay for Inhibitors of Aldehyde Dehydrogenase 1 (ALDH1A1); 7.3% of 220,000 active; AID 1030, 2008; Purified ALDH1A1, NADH fluorescence, propionaldehyde substrate; Potency, µM (series often up to 75.3 µM), actives largely listed as inhibitors; Aldehyde dehydrogenase 1A1 (Homo sapiens), P00352; active = well fitted inhibition curve with a large enough effect, not every such curve was filed as active; inconclusive = small, poorly fitted or top-dose-only effect, or another doubt; inactive = no such curve, though single readings can be large or run the other way
Target sequence (P00352 whole entry, looked up): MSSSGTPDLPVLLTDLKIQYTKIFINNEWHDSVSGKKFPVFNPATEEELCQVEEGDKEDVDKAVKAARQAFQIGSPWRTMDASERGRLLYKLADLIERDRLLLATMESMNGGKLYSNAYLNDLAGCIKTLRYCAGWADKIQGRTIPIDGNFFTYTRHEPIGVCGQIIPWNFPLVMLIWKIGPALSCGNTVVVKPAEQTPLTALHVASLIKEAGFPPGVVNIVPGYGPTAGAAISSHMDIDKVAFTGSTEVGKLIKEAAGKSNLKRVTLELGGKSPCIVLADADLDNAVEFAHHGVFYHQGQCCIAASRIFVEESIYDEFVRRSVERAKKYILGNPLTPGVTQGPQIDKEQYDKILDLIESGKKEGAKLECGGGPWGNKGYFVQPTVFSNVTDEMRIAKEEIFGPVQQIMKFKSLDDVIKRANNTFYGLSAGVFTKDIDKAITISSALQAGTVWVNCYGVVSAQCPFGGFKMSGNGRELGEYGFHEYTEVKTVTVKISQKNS
Of the large screens only hits and unclear results are named; the others gave an inactive call. Unless noted, calls come from the whole dose curve; as a rule, active = well fitted curve in the direction sought with a large enough effect; inconclusive = small, poorly fitted or top-dose-only effect, or another doubt; inactive = no such curve, though single readings can be large; an effect the other way counts as inactive or inconclusive.

N#CC1=C(SCC(=O)c2ccc(Cl)cc2)NC2=C(C(=O)CCC2)C1c1ccco1 (configuration not stated)	ALDH1A1 block 28µM
COc1ccc(NC(=O)COC(=O)Cc2c[nH]c3ccccc23)cc1OC	none (no result: HPGD inh)
Cc1cccc(C)c1-n1c(C)cc(/C=N/NC(N)=S)c1C	ALDH1A1 block inconclusive
O=Cc1s/c(=N\S(=O)(=O)c2ccccc2)n(CCCCl)c1Cl	HTT aggregate 5.01µM, Lamin A splicing inconclusive, ALDH1A1 block inconclusive (no result: HPGD inh)
Cc1cc(Nc2ccccc2F)n2nc(C)nc2n1	none
CCOC(=O)c1c(-c2ccccc2)csc1NC(=O)CSc1ccccc1	Lamin A splicing inconclusive, ALDH1A1 block inconclusive
COc1ccccc1C(=O)N1C(CC(=O)Nc2cc(Cl)ccc2C)C(=O)NC2CCCCC21 (configuration not stated)	ALDH1A1 block inconclusive
CCOc1ccc(C(=O)CN2CCN(S(=O)(=O)c3ccc(F)cc3)CC2)cc1	ALDH1A1 block 20µM
CC(=O)N(c1ccccc1)C1SC(=O)N(c2ccccc2)C1=O (configuration not stated)	ALDH1A1 block 0.63µM
O=C(N/N=C/c1c(O)ccc2ccccc12)c1[nH]ncc1Br	HTT aggregate 1.1µM, Lamin A splicing inconclusive
CCOc1ccc(NC(=O)CSC(N)=O)cc1	ALDH1A1 block 2µM
COCCn1c(SCC(=O)Nc2ccc(Cl)c(S(=O)(=O)N(C)C)c2)nc2ccccc21	HTT aggregate inconclusive, Lamin A splicing inconclusive, ALDH1A1 block 32µM
CCCCOC(=O)CSC1=C(C#N)C(c2cccnc2)C(C(=O)OCC)=C(c2ccccc2)N1 (configuration not stated)	none (no result: HTT cytoprotect, HPGD inh)
O=C1C2CC=C(Cl)CC2C(=O)N1CCCCCCN1C(=O)C2CC=C(Cl)CC2C1=O (configuration not stated)	HPGD inh 16µM, ALDH1A1 block 22µM
C/C(=C\c1ccccc1)CN1CCC(C(=O)N2CCC(C)CC2)CC1	ALDH1A1 block 35µM
COc1ccccc1CNC(=O)CSc1nc2ccccc2c(=O)n1CCCN1CCOCC1	none (no result: HPGD inh)
O=C(Nc1ccc2nc3n(c(=O)c2c1)CCCC3)c1cccc([N+](=O)[O-])c1	none
CCC(C)NC(=O)c1ccc(COc2ccccc2Cl)cc1 (configuration not stated)	HPGD inh 20µM
NNC(=O)c1cnn(-c2ccccc2)c1-n1cccc1	Lamin A splicing inconclusive, ALDH1A1 block 0.708µM (no result: HPGD inh)
Cc1coc(C)c1C(=O)CC1(O)C(=O)N(Cc2ccccc2)c2ccccc21 (configuration not stated)	ALDH1A1 block 4.47µM
N#Cc1cccc(N=c2ssnc2Cl)c1	Lamin A splicing inconclusive, ALDH1A1 block 1.3µM (no result: HPGD inh)
Cc1csc(NC(=O)CSc2ccc3nnc(-c4ccncc4)n3n2)n1	none (no result: HPGD inh, Lamin A splicing)
COc1cccc(S(=O)(=O)Nc2cccc(C(=O)N3CCOCC3)c2)c1	ALDH1A1 block 14µM
COc1ccc(C(CC(=O)Nc2ccccc2OC)n2cccc2)cc1 (configuration not stated)	HPGD inh 25µM, HTT aggregate inconclusive, Lamin A splicing inconclusive
O=C(/C=C/c1ccco1)NCCc1ccccc1	ALDH1A1 block 22.4µM (no result: HPGD inh, Lamin A splicing)
COc1ccc(C(CNC(=O)c2ccc(C)cc2)N2CCOCC2)cc1 (configuration not stated)	none (no result: HTT cytoprotect, KinaseGlo FLuc, HPGD inh, HTT aggregate, ALDH1A1 block)
COc1cc(OC)c(C(=O)NCc2cccnc2)cc1OC	none (no result: HPGD inh)
O=C1C(Cl)=C(NCC2CCCO2)C(=O)N1Cc1ccccc1 (configuration not stated)	none
CC(C)=CC(=O)NCCc1ccccc1	KinaseGlo FLuc inconclusive, HPGD inh 20µM, ALDH1A1 block inconclusive
C/C(=N\NC(=S)NCc1ccccc1)c1ccccc1F	Lamin A splicing inconclusive (no result: HPGD inh)
CC(C)CN(CC(C)C)c1nnc(NC(=O)Cn2c(=O)oc3ccccc32)s1	ALDH1A1 block 1.4µM
CCOC(=O)c1sc(NS(=O)(=O)c2ccccc2Cl)nc1C	HTT aggregate inconclusive
O=C(Nc1ccccc1)C1Cc2ccccc2CN1C(=O)c1ccco1 (configuration not stated)	none
O=C(NCc1ccc2c(c1)OCO2)c1ccc2snnc2c1	Lamin A splicing inconclusive
Cc1ccc(C(=O)CSc2nnc(CNc3ccc(C)cc3C)n2Cc2ccco2)cc1	ALDH1A1 block 22.4µM
COC(=O)c1ccc(C(=O)OC)c(NC(=O)COc2ccccc2OC)c1	ALDH1A1 block 13µM
COCCn1nnnc1SCC(=O)Nc1ccc2c(c1)OCO2	ALDH1A1 block 20µM (no result: HTT cytoprotect, HPGD inh, HTT aggregate)
Cc1cc(Br)ccc1NC(=O)CNC(=O)CSc1n[nH]c(N)n1	none
Cc1ccccc1OCC(=O)N/N=C/c1ccco1	none
Cc1ccc(S(=O)(=O)N/N=C/c2cc(Br)c(C)o2)cc1	HTT aggregate inconclusive, ALDH1A1 block 5.6µM
Cc1n[nH]c(C)c1CS(=O)(=O)c1ccccc1	none (no result: HPGD inh, Lamin A splicing)
O=C(CBr)N1CCc2ccccc2C(c2ccccc2)C1 (configuration not stated)	none (no result: KinaseGlo FLuc, HPGD inh, Lamin A splicing, ALDH1A1 block)
COc1ccccc1OCCn1cc(/C=C(\C#N)C(=O)NCc2cccs2)c2ccccc21	HTT aggregate inconclusive, ALDH1A1 block inconclusive
Cc1ccc(C)c(OCc2n[nH]c(=S)o2)c1	none (no result: KinaseGlo FLuc, HPGD inh, Lamin A splicing, ALDH1A1 block)
COc1ccc(NC(=O)c2c(N)no[n+]2[O-])cc1	none (no result: HPGD inh, Lamin A splicing)
COCCCNC(=O)c1ccc(N2CCOCC2)c(NS(=O)(=O)c2ccc(OC)cc2)c1	ALDH1A1 block inconclusive
CCCCNC(=O)C1CCN(C/C(C)=C/c2ccccc2)CC1	ALDH1A1 block inconclusive
